Laboratory results from PubChem BioAssay (NCATS).
Inconclusive results are not listed. Activity calls are given as the source filed them. Calls follow the shape of the dose curve; as a rule, active = well fitted curve in the direction sought with a large enough effect; inconclusive = small, poorly fitted or top-dose-only effect, or another doubt; inactive = no such curve, though single readings can be large; an effect the other way counts as inactive or inconclusive.

Columns and labels:
[1] = qHTS to identify inhibitors of the type 1 interferon - major histocompatibility complex class I in skeletal muscle: primary screen against the NCATS LOPAC collection (AID 1347405); settings: iHSKM muscle cells, IFN-b-induced MHC-I HiBiT luminescence, 24 h; series mostly up to 45.9 µM;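 also: human myoblasts with HiBiT tag on endogenous HLA-B stimulated by IFN-beta; lytic HiBiT luminescence reporting HLA-B protein level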
How it was run: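 IFN-beta-stimulated (4 ng/ml) HLA-B HiBiT knock-in myoblasts, compound-treated 24 hrs up to 46 uM final; signal via LgBiT complementation and furimazine luminescence.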

[2] = qHTS to identify inhibitors of the type 1 interferon - major histocompatibility complex class I in skeletal muscle: primary screen against the NCATS Pharmaceutical Collection (AID 1347407); settings: human skeletal muscle cells, IFN-b-induced MHC-I HiBiT luminescence, 24 h; series mostly up to 45.9 µM;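 also: luminescence of HiBiT knocked into endogenous HLA-B as interferon-induced MHC class I level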
How it was run: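 Compounds […] were added to CRISPR-engineered HLA-B-HiBiT C25cl48 human myoblasts with 4.0 ng/ml IFN-beta. After 24 hrs at 37 C, cells were lysed and HiBiT luminescence measured.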

[3] = qHTS for inhibitors of adenylyl cyclases using a fission yeast platform: a pilot screen against the NCATS LOPAC library (AID 1347410); settings: S. pombe CHP2027, fbp1-GFP fluorescence, 18 h, yeast expressing mammalian AC9 and human GNAS; series mostly up to 57.5 µM
How it was run: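 GFP from fbp1-GFP reporter, read by Acumen laser cytometry, indicates AC inhibition in fission yeast expressing AC9, GNAS and PDE4D2. Cells grown 18 h in the dark at 30C with compounds, final up to 57 uM.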

[4] = biological target: Protein phosphatase 1D (Homo sapiens) (UniProt O15297); test: RapidFire Mass Spectrometry qHTS Assay for Modulators of WT P53-Induced Phosphatase 1 (WIP1) (AID 1347424); settings: WIP1 dephosphorylation of phosphopeptide, RapidFire MS; series mostly up to 63 µM;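 also: amount of dephosphorylated VEPPL-S-QETFS peptide product formed by WIP1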
How it was run: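 RapidFire mass spectrometry measured dephosphorylated peptide after 5 min room-temperature reaction of 2 uM VEPPL-pS-QETFS with 10 nM WIP1 (50 mM Tris-HCl pH 7.5, 30 mM MgCl2, 0.1 mM EGTA, BSA), following 1 hr compound preincubation; 1 uM isotope-labelled product standard.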

[5] = biological target: Protein phosphatase 1D (Homo sapiens) (UniProt O15297); test: Rhodamine-PBP qHTS Assay for Modulators of WT P53-Induced Phosphatase 1 (WIP1) (AID 1347425); settings: recombinant WIP1, Rhodamine-PBP phosphate fluorescence, real-time; series mostly up to 57.5 µM
How it was run: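 Steps: enzyme with Rh-PBP sensor and compounds, room-temperature incubation of 1 hr, baseline read, addition of VEPPL-pS-QETFS (10 uM final), kinetic fluorescence reads at 525/598 nm. Activity equals final minus baseline signal.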

[6] = Validation qHTS assay for inhibitors of Activation Induced Cytidine Deaminase (AID): UDG Counterscreen signal (AID 1347427); settings: biochemical UDG counterscreen, fluorescence signal; series mostly up to 115 µM
How it was run: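 Fluorescence at 560 nm excitation, 665 nm emission reports UDG signal after 250 mM NaOH (2x) addition and 30 min. Enzymes (AID 1 uM, UDG 2 U/mL, at 4/3x) preincubated 10 min with compound, then 4 h with 4x 250 nM DJC20/DJC23 substrate at room temperature.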

[7] = biological target: Single-stranded DNA cytosine deaminase (Homo sapiens) (UniProt Q9GZX7); test: Validation qHTS assay for inhibitors of Activation Induced Cytidine Deaminase (AID): AID signal (AID 1347429); settings: Recombinant AID, FRET ssDNA deamination with UDG, fluorescence; series mostly up to 115 µM
How it was run: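 Compounds (up to 114 uM final) are tested against AID plus UDG using DJC20/DJC23 FRET substrate. Reactions incubate 4 hr at room temperature, receive NaOH for 30 min, and are read at Ex 540/Em 590 nm.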

[8] = Primary qHTS for inhibitors of La Crosse Virus (LACV) - induced cell death in SH-SY5Y cells (AID 1508616); settings: SH-SY5Y LACV cytopathicity rescue, ATP luminescence, 6 d; series mostly up to 9.63 µM;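 also: top concentration of the series differs between compounds; higher means more rescue of cells from virus-induced death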
How it was run: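 Screening measures cell viability in LACV-infected SH-SY5Y cultures. Compound was added before virus (0.01 MOI), and ATP was detected by luminescence 6 days later.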

[9] = biological target: Calcium and integrin-binding protein 1 (Homo sapiens) (UniProt Q99828); test: Validation qHTS for Identification of Calcium Integrin Binding protein 1 (CIB1) Competitor (AID 1508618); settings: CIB1-GST / FITC-alphaIIb peptide fluorescence polarization; series mostly up to 114 µM
How it was run: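 In this qHTS validation, the LOPAC set (up to 114 uM) was tested for blocking CIB1 binding to a fluorescein-tagged alphaIIb peptide, with FP detection at 480/540 nm.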

[10] = biological target: Lysine-specific demethylase 5B (Homo sapiens) (UniProt Q9UGL1); test: Optimization screen for KDM5B Histone Demethylases FDH coupled qHTS against the LOPAC library (AID 1347166); settings: KDM5B demethylation, FDH-coupled NADH fluorescence (FDH is formaldehyde dehydrogenase); series mostly up to 57.5 µM
How it was run: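 KDM5BDeltaAP (200nM final) in 50mM HEPES pH 7.5, 0.01% Tween-20 was preincubated with compound for 10 min at room temperature. A substrate mix of 12.5uM H3K4Me3, 25uM a-ketoglutarate, ascorbate, Fe2+, NAD+ and formaldehyde dehydrogenase was then added. NADH fluorescence (340/450 nm) was read initially and after 30 min.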

[11] = biological target: Calcium and integrin-binding protein 1 (Homo sapiens) (UniProt Q99828); test: Primary qHTS for Identification of Calcium Integrin Binding Protein 1 (CIB1) Competitor (AID 1508620); settings: CIB1-GST / FITC-alphaIIb peptide fluorescence polarization; series mostly up to 114 µM;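 also: GST tagged CIB1 binding a fluorescein labelled alphaIIb integrin peptide tracer; top concentration of the series differs between compounds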
How it was run: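 CIB1-GST (1 uM final) and compound incubated 15 min at room temperature before adding FITC-alphaIIb peptide tracer (100 nM final). Competition for binding read by fluorescence polarization (ex 480, em 540) after another 15 min at room temperature.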

Measured: Potency

Sequence of Calcium and integrin-binding protein 1 (Homo sapiens) (Q99828 whole entry, looked up): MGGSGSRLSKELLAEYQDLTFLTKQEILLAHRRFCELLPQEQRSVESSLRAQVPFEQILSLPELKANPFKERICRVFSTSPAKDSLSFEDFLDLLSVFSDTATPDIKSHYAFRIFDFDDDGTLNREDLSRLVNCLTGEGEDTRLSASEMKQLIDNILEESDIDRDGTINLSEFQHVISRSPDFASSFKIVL
Sequence of Protein phosphatase 1D (Homo sapiens) (O15297 whole entry, looked up): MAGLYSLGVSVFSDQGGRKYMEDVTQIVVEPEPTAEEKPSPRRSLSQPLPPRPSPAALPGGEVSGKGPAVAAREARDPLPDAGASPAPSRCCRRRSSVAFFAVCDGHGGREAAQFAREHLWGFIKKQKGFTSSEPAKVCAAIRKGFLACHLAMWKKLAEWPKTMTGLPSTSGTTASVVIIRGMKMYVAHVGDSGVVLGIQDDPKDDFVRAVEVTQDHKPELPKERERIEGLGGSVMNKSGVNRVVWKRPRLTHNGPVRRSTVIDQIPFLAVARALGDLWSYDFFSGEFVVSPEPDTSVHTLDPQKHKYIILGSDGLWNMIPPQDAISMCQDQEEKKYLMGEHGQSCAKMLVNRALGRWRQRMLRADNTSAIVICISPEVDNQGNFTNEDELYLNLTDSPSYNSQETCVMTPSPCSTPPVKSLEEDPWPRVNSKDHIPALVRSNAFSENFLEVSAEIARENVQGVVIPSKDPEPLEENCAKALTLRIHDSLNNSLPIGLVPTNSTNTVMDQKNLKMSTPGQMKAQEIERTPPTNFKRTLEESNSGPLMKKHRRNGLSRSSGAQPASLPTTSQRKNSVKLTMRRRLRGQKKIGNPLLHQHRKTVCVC
Sequence of Single-stranded DNA cytosine deaminase (Homo sapiens) (Q9GZX7 whole entry, looked up): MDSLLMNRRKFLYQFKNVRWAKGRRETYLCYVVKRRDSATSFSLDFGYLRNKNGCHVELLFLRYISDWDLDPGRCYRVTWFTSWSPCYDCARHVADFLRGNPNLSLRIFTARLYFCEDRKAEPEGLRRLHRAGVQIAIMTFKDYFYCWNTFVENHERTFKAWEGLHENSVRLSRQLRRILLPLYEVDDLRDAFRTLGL
Sequence of Lysine-specific demethylase 5B (Homo sapiens) (Q9UGL1 whole entry, looked up): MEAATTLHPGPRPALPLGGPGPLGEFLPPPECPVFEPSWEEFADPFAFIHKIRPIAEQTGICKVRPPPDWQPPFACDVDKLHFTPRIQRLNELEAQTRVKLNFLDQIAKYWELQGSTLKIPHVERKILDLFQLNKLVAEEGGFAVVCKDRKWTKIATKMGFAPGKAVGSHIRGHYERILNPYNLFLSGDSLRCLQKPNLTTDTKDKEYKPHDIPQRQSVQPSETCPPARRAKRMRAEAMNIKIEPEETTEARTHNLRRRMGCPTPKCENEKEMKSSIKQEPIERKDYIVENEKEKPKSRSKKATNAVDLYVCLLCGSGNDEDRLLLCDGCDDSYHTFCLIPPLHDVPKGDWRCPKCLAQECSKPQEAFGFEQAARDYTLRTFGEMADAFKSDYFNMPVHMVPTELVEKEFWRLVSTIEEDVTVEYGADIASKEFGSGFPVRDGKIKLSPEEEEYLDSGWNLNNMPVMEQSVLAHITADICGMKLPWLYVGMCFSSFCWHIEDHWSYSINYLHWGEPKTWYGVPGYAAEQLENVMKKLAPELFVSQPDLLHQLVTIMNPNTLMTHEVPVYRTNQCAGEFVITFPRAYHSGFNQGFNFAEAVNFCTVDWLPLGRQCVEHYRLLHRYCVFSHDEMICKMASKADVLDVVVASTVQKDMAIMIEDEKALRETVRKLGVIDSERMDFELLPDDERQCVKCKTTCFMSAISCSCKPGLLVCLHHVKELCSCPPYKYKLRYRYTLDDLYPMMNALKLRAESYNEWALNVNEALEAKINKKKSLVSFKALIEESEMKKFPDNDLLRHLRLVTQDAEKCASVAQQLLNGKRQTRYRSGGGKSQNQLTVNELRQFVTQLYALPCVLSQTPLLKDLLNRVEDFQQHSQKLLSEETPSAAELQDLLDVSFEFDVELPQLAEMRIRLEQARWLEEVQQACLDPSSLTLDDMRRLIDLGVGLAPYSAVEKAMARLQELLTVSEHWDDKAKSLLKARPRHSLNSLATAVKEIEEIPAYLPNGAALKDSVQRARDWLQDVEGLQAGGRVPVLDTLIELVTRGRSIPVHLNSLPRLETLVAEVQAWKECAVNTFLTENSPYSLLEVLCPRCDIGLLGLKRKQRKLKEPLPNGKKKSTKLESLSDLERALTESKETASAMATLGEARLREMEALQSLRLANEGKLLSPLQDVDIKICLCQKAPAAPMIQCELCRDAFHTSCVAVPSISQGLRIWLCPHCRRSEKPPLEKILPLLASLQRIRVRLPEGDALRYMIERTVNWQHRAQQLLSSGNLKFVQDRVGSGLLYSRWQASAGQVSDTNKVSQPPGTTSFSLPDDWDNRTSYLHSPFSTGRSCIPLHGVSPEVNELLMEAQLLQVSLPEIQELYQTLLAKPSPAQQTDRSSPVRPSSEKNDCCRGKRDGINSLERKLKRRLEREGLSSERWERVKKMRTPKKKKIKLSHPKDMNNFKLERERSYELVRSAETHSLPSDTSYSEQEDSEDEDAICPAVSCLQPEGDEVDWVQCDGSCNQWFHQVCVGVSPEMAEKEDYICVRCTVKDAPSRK

CCn1cc(C(=O)O)c(=O)c2cc3c(cc21)OCO3
not listed: [10] | [11]
inactive: all other assays above

C[C@H](CS)C(=O)N1CCC[C@H]1C(=O)O
inactive: [10] | [3] | [4] | [5] | [8]

C#CCN(C)CCCOc1ccc(Cl)cc1Cl
not listed: [10]
inactive: all other assays above

C[C@]12CC[C@@H]3c4ccc(O)cc4C[C@@H](CCCCCCCCCS(=O)CCCC(F)(F)C(F)(F)F)[C@H]3[C@@H]1CC[C@@H]2O (some centres not stated)
not listed: [1] | [10]
inactive: all other assays above

CN(C(=O)CCCOc1ccc2[nH]c(=O)ccc2c1)C1CCCCC1
not listed: [1] | [10]
inactive: all other assays above

CCCCNc1ccc(C(=O)OCCN(C)C)cc1
not listed: [1] | [10]
inactive: all other assays above

NS(=O)(=O)c1cc2c(cc1Cl)NC(C1CC3C=CC1C3)NS2(=O)=O (configuration not stated)
not listed: [10]
inactive: all other assays above

CC1=C(C)C(=O)C(CCCCC#CCCCC#CCO)=C(C)C1=O
not listed: [1] | [10] | [11]
inactive: all other assays above

c1cc(CN2CCCCC2)cc(OCCCNc2nc3ccccc3s2)c1
not listed: [1] | [10]
inactive: all other assays above

CCCCOCCOCCOCc1cc2c(cc1CCC)OCO2
inactive: [2] | [4] | [5] | [8]

CCN(CC)CCOCCOC(=O)C1(c2ccccc2)CCCC1
not listed: [10]
inactive: all other assays above

COC(=O)C1=C(C)NC(C)=C(C(=O)OCCN(C)Cc2ccccc2)C1c1cccc([N+](=O)[O-])c1 (configuration not stated)
inactive: [2] | [3] | [4] | [6] | [7] | [8]

N[C@@H](COP(=O)(O)O)C(=O)O
not listed: [5] | [10] | [11]
inactive: all other assays above

CCCCNC(=O)NS(=O)(=O)c1ccc(C)cc1
not listed: [1] | [2] | [10]
inactive: all other assays above

COc1cc(Cc2cnc(N)nc2N)cc(OC)c1OC
not listed: [1] | [10] | [11]
inactive: all other assays above
